The source of these data is PubChem BioAssay (NCI).

The panel holds about 83,000 compounds, 20% with a hit somewhere; the sample as a whole holds those more often.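 Assay: single dose, 48 h. Readout: percent growth (0 = no net growth; negative = cell death). Active: <10.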 A number with no mark means an inactive call. Calls of active or inactive are those of the source.

In the first test the test system is SR leukemia. The experiment in a line: NCI-60 one-dose screen, 48 h (100 = growth as untreated, 0 = no growth, -100 = all killed). The note with it: 10 µM unless noted.
`O=[N+]([O-])c1cc([N+](=O)[O-])c(NN=C(c2ccc(O)cc2)c2ccc(O)cc2)cc1Cl`: the growth is 18.8%.
On the same count and under the same terms, the figure for `Cc1cc(SC#N)ncn1` is 109%; for `O=C(N/N=C/c1c(Cl)cccc1Cl)c1cccc(Nc2ccnc(C(F)(F)F)c2)c1` it is 106%.
On the same count and under the same terms, next, `O=[N+]([O-])c1cc([N+](=O)[O-])c(C(F)(F)F)cc1NN=C(c1ccc(O)cc1)c1ccc(O)cc1`: 66.1%; `N/C(=N\c1nc2ccccc2[nH]1)NC(=O)Cc1cccc2ccccc12`: 115%.
Still for that read-out and setting: next, `CCN(CC)CCCC(C)Nc1ccnc2cc(Cl)c(SCc3ccccc3)cc12` (stereo unspecified): -42.6% (active).
For `O=C(Oc1ccc(Cl)cc1[N+](=O)[O-])Oc1ccc(Cl)cc1[N+](=O)[O-]`, the growth was 82.1%.
On the same count and under the same terms, the figure for `C[C@@H](NC(=O)[C@@H](CC(=O)N1CCC(N2CCCCC2)CC1)N1C(=O)[C@@H](N2C(=O)OC[C@@H]2c2ccccc2)[C@H]1/C=C/c1cccc(Cl)c1)c1ccccc1` is -22.4% (active); for `COc1ccc2c3ccnc(C(F)(F)F)c3n(CCCCN)c2c1` it is 26.9%; for `CCOC(=O)c1c[nH]c2cc(OCC3CC3)c(OCC3CC3)cc2c1=O` it is 104%.
On the same count and under the same terms, next, `COc1ccc(-c2nc3ccccn3c2/C=C/C(=O)c2cc(OC)c(OC)c(OC)c2)cc1OC`: 27%; `NC(=S)Cc1ccccc1`: 97.9%; `CC(C)C1=NOC(=O)C1=Cc1cn(-c2ccccc2)nc1-c1cccc([N+](=O)[O-])c1`: -20.9% (active).
Take `O=c1c2c3c(sc2n2cnnc2n1Cc1ccccc1)CCCC3`: the growth is 78.6%.
Turning to `COc1cc(C)cc2oc3oc(=O)c(C(=O)c4cc5cc(Br)ccc5o4)cc3c(=O)c12`, the growth is 102%.
As to `COc1ccc(OC)c([N+](=O)[O-])c1C(=O)CNC(C)=O`, the growth is 118%.
Same read-out and setting: the figure for `COc1cc(C(=O)/C=C/c2c(-c3ccc(F)cc3)nc3sccn23)cc(OC)c1OC` is 26%.
On the same count and under the same terms, next, `CC(C)c1ccc(C(=O)Nc2nc3ccc(O)cc3s2)cc1`: 17.1%; `C=C(C)C1CCC2(C(=O)O)CCC3(C)C(CCC4C5(C)CCC(OC(=O)NCc6ccccc6)C(C)(C)C5CCC43C)C12` (stereo unspecified): 41.7%.
For the molecule `CCOC(=O)c1ccc2nc(-c3c(C)nn(-c4ccccc4)c3N3CCOCC3)[nH]c2c1`, the growth was 74%.
On the same count and under the same terms, the figure for `Nc1nc(SCc2cccc([N+](=O)[O-])c2)c2[nH]cnc2n1` is 95.6%.
The same measure, in the same setting: the figure for `COc1ccc2nc3c(cc2c1)C(=O)CC(c1ccccc1)C3` (stereo unspecified) is 17.7%; for `CCCC[C@@H](C=O)NC(=O)[C@H](CC(C)C)NC(=O)[C@H](CC(C)C)NC(=O)OCc1ccccc1` it is -24.4% (active).
As to `O=C(N/N=C/c1ccc([N+](=O)[O-])cc1)c1ccc(Br)o1`, the growth was 106%.
`NC1=NC(=O)NC1(c1ccccc1)c1ccccc1`: the growth was 97.9%.
On to `CSc1nc2sc3cc(Cl)c(Cl)cc3n2c(=N)c1C#N`, for which the growth was 106%.
On the same count and under the same terms, next, `Cn1c(=O)c(C#N)c(-c2ccco2)n2c(S(=O)(=O)Cc3ccccc3)nnc12`: 65.3%; `Nc1ccc2c(c1)Cc1cc(NC(=O)C(F)(F)F)ccc1-2`: 101%; `NC(=O)c1c(NC(=O)COC(=O)Cc2ccccc2F)sc2c1CCC2`: 125%.
As to `Cc1cccc([N+](=O)[O-])c1I`, the growth is 128%.
On the same count and under the same terms, next, `COc1ccc2nc3ccccc3c(NCCNCCO)c2c1`: -11.1% (active); `Cc1cc(NN=C(c2ccc(O)cc2)c2ccc(O)cc2)c([N+](=O)[O-])cc1[N+](=O)[O-]`: 84.9%.
Same read-out and setting: the figure for `N#Cc1c(Cl)nc(SCC2CO2)nc1-c1ccccc1` (stereo unspecified) is 89.8%; for `CCCCCCCCCCCCCCNC(=O)Nc1ccc(Cl)c(Cl)c1` it is 95%.
With `O=C1NC(=O)c2cc([N+](=O)[O-])cc3cccc1c23`, the growth was 114%.
Still for that read-out and setting: next, `CCN(CC)CCSC(=O)C(O)(c1ccccc1)C1CCCC1` (stereo unspecified): 96.7%; `CCC(Br)(CC)C(=O)c1ccc(OCC(=O)O)c(Cl)c1Cl`: 120%.
Same read-out and setting: next, `COc1ccc(C2CC(c3cc(OC)c(OC)c(OC)c3)=NN2C(C)=O)cc1OCC(=O)Nc1nc2ccc(C(F)(F)F)cc2s1` (stereo unspecified): 63.4%.

The subject of the next test is RPMI-8226 leukemia. Described as above. Particulars: 10 µM unless noted.
For `O=[N+]([O-])c1cc([N+](=O)[O-])c(NN=C(c2ccc(O)cc2)c2ccc(O)cc2)cc1Cl`, the growth was 67%.
Same read-out and setting: next, `Cc1cc(SC#N)ncn1`: 101%; `O=C(N/N=C/c1c(Cl)cccc1Cl)c1cccc(Nc2ccnc(C(F)(F)F)c2)c1`: 70.1%.
As for `O=[N+]([O-])c1cc([N+](=O)[O-])c(C(F)(F)F)cc1NN=C(c1ccc(O)cc1)c1ccc(O)cc1`, the growth was 76.4%.
As to `N/C(=N\c1nc2ccccc2[nH]1)NC(=O)Cc1cccc2ccccc12`, the growth was 92.9%.
The same measure, in the same setting: next, `CCN(CC)CCCC(C)Nc1ccnc2cc(Cl)c(SCc3ccccc3)cc12` (stereo unspecified): -36.6% (active); `O=C(Oc1ccc(Cl)cc1[N+](=O)[O-])Oc1ccc(Cl)cc1[N+](=O)[O-]`: 100%.
Regarding `C[C@@H](NC(=O)[C@@H](CC(=O)N1CCC(N2CCCCC2)CC1)N1C(=O)[C@@H](N2C(=O)OC[C@@H]2c2ccccc2)[C@H]1/C=C/c1cccc(Cl)c1)c1ccccc1`, the growth is 54.7%.
Same read-out and setting: the figure for `COc1ccc2c3ccnc(C(F)(F)F)c3n(CCCCN)c2c1` is 31.3%; for `CCOC(=O)c1c[nH]c2cc(OCC3CC3)c(OCC3CC3)cc2c1=O` it is 103%.
In the case of `COc1ccc(-c2nc3ccccn3c2/C=C/C(=O)c2cc(OC)c(OC)c(OC)c2)cc1OC`, the growth was -26% (active).
For `NC(=S)Cc1ccccc1`, the growth was 99.2%.
On to `CC(C)C1=NOC(=O)C1=Cc1cn(-c2ccccc2)nc1-c1cccc([N+](=O)[O-])c1`, for which the growth is -26.8% (active).
Consider `O=c1c2c3c(sc2n2cnnc2n1Cc1ccccc1)CCCC3`, for which the growth is 72.8%.
The same measure, in the same setting: next, `COc1cc(C)cc2oc3oc(=O)c(C(=O)c4cc5cc(Br)ccc5o4)cc3c(=O)c12`: 120%.
Same read-out and setting: the figure for `COc1ccc(OC)c([N+](=O)[O-])c1C(=O)CNC(C)=O` is 93.4%.
Take `COc1cc(C(=O)/C=C/c2c(-c3ccc(F)cc3)nc3sccn23)cc(OC)c1OC`: the growth is -44.2% (active).
Same read-out and setting: next, `CC(C)c1ccc(C(=O)Nc2nc3ccc(O)cc3s2)cc1`: 28.9%.
The same measure, in the same setting: next, `C=C(C)C1CCC2(C(=O)O)CCC3(C)C(CCC4C5(C)CCC(OC(=O)NCc6ccccc6)C(C)(C)C5CCC43C)C12` (stereo unspecified): 8.22% (active).
The same measure, in the same setting: the figure for `CCOC(=O)c1ccc2nc(-c3c(C)nn(-c4ccccc4)c3N3CCOCC3)[nH]c2c1` is 84.4%.
Turning to `Nc1nc(SCc2cccc([N+](=O)[O-])c2)c2[nH]cnc2n1`, the growth is 91.8%.
Still for that read-out and setting: the figure for `COc1ccc2nc3c(cc2c1)C(=O)CC(c1ccccc1)C3` (stereo unspecified) is 55.4%; for `CCCC[C@@H](C=O)NC(=O)[C@H](CC(C)C)NC(=O)[C@H](CC(C)C)NC(=O)OCc1ccccc1` it is -10.2% (active).
On the same count and under the same terms, the figure for `O=C(N/N=C/c1ccc([N+](=O)[O-])cc1)c1ccc(Br)o1` is 72%; for `NC1=NC(=O)NC1(c1ccccc1)c1ccccc1` it is 94.3%; for `CSc1nc2sc3cc(Cl)c(Cl)cc3n2c(=N)c1C#N` it is 112%.
Still for that read-out and setting: next, `Cn1c(=O)c(C#N)c(-c2ccco2)n2c(S(=O)(=O)Cc3ccccc3)nnc12`: 80.4%; `Nc1ccc2c(c1)Cc1cc(NC(=O)C(F)(F)F)ccc1-2`: 88.3%; `NC(=O)c1c(NC(=O)COC(=O)Cc2ccccc2F)sc2c1CCC2`: 130%.
With `Cc1cccc([N+](=O)[O-])c1I`, the growth was 99.6%.
Take `COc1ccc2nc3ccccc3c(NCCNCCO)c2c1`: the growth was 2.45% (active).
Same read-out and setting: next, `Cc1cc(NN=C(c2ccc(O)cc2)c2ccc(O)cc2)c([N+](=O)[O-])cc1[N+](=O)[O-]`: 123%; `N#Cc1c(Cl)nc(SCC2CO2)nc1-c1ccccc1` (stereo unspecified): 103%; `CCCCCCCCCCCCCCNC(=O)Nc1ccc(Cl)c(Cl)c1`: 72.6%.
The same measure, in the same setting: the figure for `O=C1NC(=O)c2cc([N+](=O)[O-])cc3cccc1c23` is 94.2%; for `CCN(CC)CCSC(=O)C(O)(c1ccccc1)C1CCCC1` (stereo unspecified) it is 109%; for `CCC(Br)(CC)C(=O)c1ccc(OCC(=O)O)c(Cl)c1Cl` it is 121%.
The same measure, in the same setting: next, `COc1ccc(C2CC(c3cc(OC)c(OC)c(OC)c3)=NN2C(C)=O)cc1OCC(=O)Nc1nc2ccc(C(F)(F)F)cc2s1` (stereo unspecified): 42%.
